HIF-2a block: inhibitors of HIF-2a | inhibition, % at 18.8 µM | AID 624352 | 360,000 compounds, 0.72% hits | 786-0 RCC cells HIF-2a reporter, luciferase luminescence, overnight;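 active = inhibition of the luminescence signal of 40% or more relative to plate controls, in a single-dose primary screen at 18.75 µM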
TROY signal inh: inhibitors of TROY-dependent NF-kB signaling. Q293 LMP1-TROYcd NF-kB luciferase reporter, 4 h. inhibition, % at 10 µM. 360,000 compounds, 0.98% hits;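 active = compounds whose plate-normalised and pattern-corrected inhibition of the luciferase reporter signal at the single screening dose is 50% or more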
TWEAK-Fn14 inh: TWEAK-Fn14 signaling inhibition | inhibition, % at 10 µM | AID 1159606 | TWEAK-stimulated Fn14 reporter cells, luciferase luminescence, 8 h | 360,000 compounds, 2% hits; in the data active = inhibition above about 50%
Peg3 promoter: reduces Peg3 promoter-driven luciferase expression in HeLa; HeLa PEG-Prom luciferase reporter, luminescence, overnight; inhibition, % at 20 µM; 360,000 compounds, 1.7% hits;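 active = inhibition of at least 50% at 20 µM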
KKLEB tox: reduces viability of KKLEB cystic fibrosis airway cells. KKLEB CF airway cells viability, ATPlite luminescence, overnight; active compounds read low; cells stimulated with P. aeruginosa culture filtrate. activity change (cytotoxicity), % at 5 µM. 360,000 compounds, 0.36% hits. AID 602141;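 active = corrected activity change at or below -50% at 5 µM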
CF NFkB inh: inhibitors of cystic fibrosis induced NF-kB; KKLEB NF-kB-GFP reporter, PAF-induced, GFP fluorescence overnight; 360,000 compounds, 0.86% hits; AID 588850; inhibition, % at 5 µM;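 active = at least 50% inhibition at 5 µM, scaled per plate between neutral and stimulator controls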;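 also: PAF is a Pseudomonas aeruginosa culture filtrate used as stimulus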
Of the large screens only hits and unclear results are named; the others gave an inactive call. Compounds with a hit are over-represented: about 3.9% of the library has one in this group of screens.

CCOC(=O)NC(=O)CSc1nc(C)cc(C(F)(F)F)c1C#N	none
CC(C)[C@H](NC(=O)c1ccc(Cl)cc1Cl)C(=O)NNc1cccc(C(=O)O)c1	none
CCCCCCn1c2c(c(=N)c3c1CCC3)CCC2	TROY signal inh 59.0
CC(C)(C)c1nnc(N/N=C/c2cc(Br)ccc2O)n(N)c1=O	Peg3 promoter 73
CCc1nnc(NC(=O)c2ccc(S(=O)(=O)N3CCCC(C)C3)cc2)s1 (centres undefined)	none
CCOc1ccc(OCc2cccc(C(=O)N3CCCC3)c2)cc1	none
COc1ccc([C@H]2CC(=O)C=C(c3ccc4[nH]ccc4c3)C2)cc1OC	TROY signal inh 53.0
CC(/C=C1\SC(=S)N(CCCC(=O)Nc2ccc(C(=O)O)cc2)C1=O)=C\c1ccccc1	TWEAK-Fn14 inh 50.0
Cc1cc(C2=NNC(=NC3CCCCC3)SC2)c(C)n1-c1c(C)n(C)n(-c2ccccc2)c1=O	none
O=C(CCn1c(=O)c2cccn2c2cccnc21)NCc1cccc(Cl)c1	none
O=[N+]([O-])c1ccc(Sc2ncccn2)c([N+](=O)[O-])c1	TWEAK-Fn14 inh 54
C[C@@H]1CN([C@H](C)CO)C(=O)CCCn2nncc2CO[C@@H]1CN(C)S(=O)(=O)c1ccc(C#N)cc1	none
CC(C)(C)CNC(=O)C1(C)CCN1C(=O)Cc1ccc(-c2ccccc2)cc1 (centres undefined)	TWEAK-Fn14 inh 67
Cc1cc(C(=O)COc2cccnc2[N+](=O)[O-])c(C)n1-c1ccccc1F	HIF-2a block 50.2
O=C(Nc1ccc(Cl)cc1)N1CCSCC1	none
CCOc1cc(/C=N\NC(=O)c2ccc(NC(=O)C(C)(C)C)cc2)ccc1OC(=O)c1cccc(C)c1	TROY signal inh 53, TWEAK-Fn14 inh 86
O=C(N/N=C/c1cccc(F)c1)c1c(O)c2c([nH]c1=O)CCCC2	TROY signal inh 53.3
C[C@]12CCC(=O)C=C1[C@H](O)C[C@@H]1[C@@H]2[C@@H](O)C[C@@]2(C)[C@H]1CC[C@]2(O)C(=O)CO	none
CCCCCCOC(=O)C[N+](C)(C)CCOC1CC2CCC1(C)C2(C)C (centres undefined)	none
COc1ccc(-c2noc(-c3ccccc3-c3ccccc3)n2)cc1	none
O=C(C1CCC(Cn2c(=S)[nH]c3ccccc3c2=O)CC1)N1CCN(c2ccccn2)CC1 (centres undefined)	TWEAK-Fn14 inh 56
CCCCCCCCCCC[N+](C)(C)CC/C=C1/c2ccccc2Sc2ccc(Cl)cc21	Peg3 promoter 107.8
COc1ccccc1/C(C)=N/NC(=O)c1nnn(-c2nonc2N)c1C(C)C	none
Cc1ccc2nc(-c3cccc(S(=O)(=O)N4CCCC4)c3)cn2c1	none
CCc1ccc(CNc2ccc3c(c2)ncn3C(C)(C)C)cc1	TROY signal inh 66, TWEAK-Fn14 inh 82
COc1cc(N(C(=O)Cc2cccs2)C(C(=O)NC2CCCCC2)c2ccc(C)cc2)ccc1-n1cnnn1 (centres undefined)	KKLEB tox -56, CF NFkB inh 67
CCOC(=O)CSc1nnc(NC(=O)c2ccc3c(c2)OCO3)s1	HIF-2a block 54
CCOc1ccc(CCNC(=O)Cn2nc(C)c3c(C)n(-c4ccccc4)nc3c2=O)cc1	none
CCOC(=O)c1c(NC(=O)CSc2ncccn2)sc2c1CC(C)(C)NC2(C)C	none
O=C(c1ccccc1)c1ccccc1N1C(=O)C=CC1=O	Peg3 promoter 104, CF NFkB inh 78
COc1ccc(S(=O)(=O)NC(=O)C2(C)CCN2C(=O)Cc2cc(C)cc(C)c2)cc1 (centres undefined)	none
COc1ccc(NC(=O)Nc2nc(C(N)CC(C)C)cs2)cc1 (centres undefined)	none
COc1ccc(-c2c(C)nc3c(-c4ccsc4)cnn3c2N)cc1	TROY signal inh 56.7
CCCc1cc(=O)n2c([nH]c3ccccc32)c1C#N	none
O=C(Nc1cccc(S(=O)(=O)N2CCCC2)c1)c1ccc2c(=O)n3c(nc2c1)CCCCC3	TWEAK-Fn14 inh 57
Cc1ccccc1Nc1nccc(N(C)C)c1C#N	none
CCC(C)NC(=O)c1c(N)n(/N=C/c2ccccn2)c2nc3ccccc3nc12 (centres undefined)	TWEAK-Fn14 inh 63.8
N#CCCNC(=O)CCN1CCCCC1	none
COc1ccc(CCNc2ccc(S(N)(=O)=O)cn2)cc1	none
COc1cccc(CNCCc2c[nH]c3ccccc23)c1OCc1ccc(F)cc1	Peg3 promoter 105.4
CCN1CCCC1CNc1ccc(S(C)(=O)=O)cc1[N+](=O)[O-] (centres undefined)	none
COc1cccc(CNCCNC(=O)c2ccco2)c1OC	none
COc1ccc(/C=N/Nc2ncnc3sc(C)c(C)c23)cc1	none
CC(C)(C)C(=O)Nc1ccc(/C=C/C(=O)c2ccco2)cc1	TROY signal inh 72, TWEAK-Fn14 inh 54
Cc1nn(CC(=O)NCc2ccccc2)c(C)c1[N+](=O)[O-]	none
CC(C)(C)c1ccccc1NC(=S)NCc1ccccc1	none
Cc1cccc(C(=O)n2c(=S)nc3ccccn32)c1	TWEAK-Fn14 inh 77
COc1ccc(CC(N)c2csc(NC(=O)NCCc3ccc(OC)c(OC)c3)n2)cc1 (centres undefined)	none
C=CCn1c2ccccc2c2nnc(SCCN3CCCCC3)nc21	none
COc1cccc(-c2cnc(C(O)c3ccc(C)cc3)[nH]2)c1 (centres undefined)	none
Fc1ccc(-c2nc3n(n2)Cc2ccccc2-3)cc1	TWEAK-Fn14 inh 58
C=CCNc1nc(-c2sc(NC(=O)C(C)(C)C)nc2C)c(-n2cc(-c3ccccc3)nn2)s1	TWEAK-Fn14 inh 58 (no result: Peg3 promoter, KKLEB tox, CF NFkB inh)
Cc1cc(C)c(C)c(OCC(=O)NCC2CCCO2)c1 (centres undefined)	none
Cc1ccc(SC2=C(Sc3ccc(C)cc3)C(=O)c3ccccc3C2=O)cc1	TROY signal inh 60
Cc1c(/C(O)=C2\C(=O)C(=O)N(CCN(C)C)C2c2ccccc2)cnn1-c1ccccc1 (centres undefined)	TWEAK-Fn14 inh 57
Cc1csc(NC(=O)c2cc3c(s2)CCCC3)n1	TWEAK-Fn14 inh 71.1
COc1cc(CN(C)C)cc(C=O)c1O	none
O=C(Nc1ccc(-c2nc3ccccc3s2)cc1)c1cc(-n2cnnc2)ccc1Cl	TROY signal inh 53, TWEAK-Fn14 inh 95
COc1ccc(NC(=O)CSc2ccc3ccccc3c2)cc1S(=O)(=O)N1CCCCC1	TWEAK-Fn14 inh 58.5
O=C(Nc1ccc(N2CCOCC2)cc1)Nc1ccc2nc(-c3ccco3)c(-c3ccco3)nc2c1	CF NFkB inh 70
c1ccc(-c2noc(-c3cccc4ccccc34)n2)nc1	TWEAK-Fn14 inh 77
